# Key:
# [1] = biological target: Dual specificity protein kinase TTK (Homo sapiens) (UniProt P33981); conditions: at 0.1 µM
# [2] = tested on: Receptor-type tyrosine-protein kinase FLT3 (Homo sapiens), P36888 [D835Y]; conditions: at 1 µM
# [3] = biological target: Vascular endothelial growth factor receptor 3 (Homo sapiens) (UniProt P35916); conditions: at 0.1 µM
# [4] = biological target: Vascular endothelial growth factor receptor 3 (Homo sapiens) (UniProt P35916); conditions: at 1 µM
# [5] = biological target: Macrophage colony-stimulating factor 1 receptor (Homo sapiens) (UniProt P07333); conditions: at 0.1 µM
# Macrophage colony-stimulating factor 1 receptor (Homo sapiens), sequence (P07333 whole entry): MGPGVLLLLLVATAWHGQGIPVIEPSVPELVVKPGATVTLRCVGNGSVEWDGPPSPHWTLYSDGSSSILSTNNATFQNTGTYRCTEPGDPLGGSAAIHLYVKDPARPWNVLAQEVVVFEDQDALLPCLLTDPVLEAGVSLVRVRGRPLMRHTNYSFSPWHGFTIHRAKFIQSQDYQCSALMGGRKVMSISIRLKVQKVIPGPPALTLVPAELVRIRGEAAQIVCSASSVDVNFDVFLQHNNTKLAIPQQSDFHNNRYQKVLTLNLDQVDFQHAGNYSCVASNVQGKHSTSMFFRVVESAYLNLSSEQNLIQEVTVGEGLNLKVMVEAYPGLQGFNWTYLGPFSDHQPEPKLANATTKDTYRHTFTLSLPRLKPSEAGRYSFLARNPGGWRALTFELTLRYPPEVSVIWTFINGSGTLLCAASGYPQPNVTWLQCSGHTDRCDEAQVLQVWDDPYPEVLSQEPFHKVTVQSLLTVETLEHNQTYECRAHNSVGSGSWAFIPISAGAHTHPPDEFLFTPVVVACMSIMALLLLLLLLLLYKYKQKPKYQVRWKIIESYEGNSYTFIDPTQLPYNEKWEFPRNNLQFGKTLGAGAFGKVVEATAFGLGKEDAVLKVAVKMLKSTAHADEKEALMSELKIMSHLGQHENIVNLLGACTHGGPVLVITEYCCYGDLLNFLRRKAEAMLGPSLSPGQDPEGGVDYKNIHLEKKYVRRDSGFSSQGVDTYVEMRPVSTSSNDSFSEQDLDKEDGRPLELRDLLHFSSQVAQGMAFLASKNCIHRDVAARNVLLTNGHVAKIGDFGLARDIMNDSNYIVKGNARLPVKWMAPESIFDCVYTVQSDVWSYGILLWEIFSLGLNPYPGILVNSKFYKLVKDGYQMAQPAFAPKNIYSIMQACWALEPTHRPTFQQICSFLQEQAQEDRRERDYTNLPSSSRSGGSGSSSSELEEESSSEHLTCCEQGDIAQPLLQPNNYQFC
# [6] = biological target: Macrophage colony-stimulating factor 1 receptor (Homo sapiens) (UniProt P07333); conditions: at 1 µM
# [7] = biological target: Tyrosine-protein kinase Fyn (Homo sapiens) (UniProt P06241); conditions: at 0.1 µM
# [8] = biological target: Tyrosine-protein kinase Fyn (Homo sapiens) (UniProt P06241); conditions: at 1 µM
# [9] = biological target: Tyrosine-protein kinase HCK (Homo sapiens) (UniProt P08631); conditions: at 0.1 µM
# [10] = biological target: Tyrosine-protein kinase HCK (Homo sapiens) (UniProt P08631); conditions: at 1 µM
# [11] = biological target: Insulin-like growth factor 1 receptor (Homo sapiens) (UniProt P08069); conditions: at 0.1 µM
# [12] = biological target: Insulin-like growth factor 1 receptor (Homo sapiens) (UniProt P08069); conditions: at 1 µM
# [13] = biological target: Insulin receptor (Homo sapiens) (UniProt P06213); conditions: at 0.1 µM
# [14] = biological target: Insulin receptor (Homo sapiens) (UniProt P06213); conditions: at 1 µM
# [15] = biological target: Insulin receptor-related protein (Homo sapiens) (UniProt P14616); conditions: at 0.1 µM
# [16] = biological target: Insulin receptor-related protein (Homo sapiens) (UniProt P14616); conditions: at 1 µM
# [17] = biological target: Tyrosine-protein kinase ITK/TSK (Homo sapiens) (UniProt Q08881); conditions: at 0.1 µM
# [18] = biological target: Tyrosine-protein kinase ITK/TSK (Homo sapiens) (UniProt Q08881); conditions: at 1 µM
# [19] = biological target: Tyrosine-protein kinase JAK1 (Homo sapiens) (UniProt P23458); conditions: at 0.1 µM
# [20] = biological target: Tyrosine-protein kinase JAK1 (Homo sapiens) (UniProt P23458); conditions: at 1 µM
# [21] = biological target: Tyrosine-protein kinase JAK2 (Homo sapiens) (UniProt O60674); conditions: at 0.1 µM
# [22] = biological target: Tyrosine-protein kinase JAK2 (Homo sapiens) (UniProt O60674); conditions: at 1 µM
# [23] = biological target: Tyrosine-protein kinase JAK3 (Homo sapiens) (UniProt P52333); conditions: at 0.1 µM
# Tyrosine-protein kinase JAK3 (Homo sapiens), sequence (P52333 whole entry): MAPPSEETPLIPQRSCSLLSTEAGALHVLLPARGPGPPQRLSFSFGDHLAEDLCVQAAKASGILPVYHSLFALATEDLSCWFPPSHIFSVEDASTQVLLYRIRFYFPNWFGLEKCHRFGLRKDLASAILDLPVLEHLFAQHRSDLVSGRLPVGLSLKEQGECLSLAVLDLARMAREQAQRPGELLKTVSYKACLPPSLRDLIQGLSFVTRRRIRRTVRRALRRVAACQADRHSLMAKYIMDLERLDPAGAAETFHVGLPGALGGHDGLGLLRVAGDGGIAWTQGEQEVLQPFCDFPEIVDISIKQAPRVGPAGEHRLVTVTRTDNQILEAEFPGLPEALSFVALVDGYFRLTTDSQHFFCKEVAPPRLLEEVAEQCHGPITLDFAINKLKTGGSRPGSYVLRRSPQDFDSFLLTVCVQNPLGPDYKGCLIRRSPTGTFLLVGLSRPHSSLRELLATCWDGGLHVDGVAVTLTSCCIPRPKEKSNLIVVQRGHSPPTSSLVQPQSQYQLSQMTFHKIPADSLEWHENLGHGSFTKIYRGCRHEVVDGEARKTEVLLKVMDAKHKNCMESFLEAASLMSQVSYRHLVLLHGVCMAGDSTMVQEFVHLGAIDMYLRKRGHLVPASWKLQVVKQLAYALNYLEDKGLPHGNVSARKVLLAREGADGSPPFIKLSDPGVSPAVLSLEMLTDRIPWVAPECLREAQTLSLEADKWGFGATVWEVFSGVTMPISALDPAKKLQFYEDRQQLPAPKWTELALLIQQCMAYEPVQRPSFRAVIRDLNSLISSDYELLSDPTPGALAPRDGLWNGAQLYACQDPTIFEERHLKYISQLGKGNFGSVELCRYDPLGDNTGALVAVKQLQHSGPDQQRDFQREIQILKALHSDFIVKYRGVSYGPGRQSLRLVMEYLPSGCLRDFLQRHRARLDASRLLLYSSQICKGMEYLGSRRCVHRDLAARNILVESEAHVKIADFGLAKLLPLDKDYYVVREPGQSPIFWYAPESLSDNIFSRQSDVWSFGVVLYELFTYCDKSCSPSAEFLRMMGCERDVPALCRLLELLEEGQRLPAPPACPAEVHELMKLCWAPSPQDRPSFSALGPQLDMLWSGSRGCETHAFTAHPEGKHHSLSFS
# [24] = biological target: Tyrosine-protein kinase JAK3 (Homo sapiens) (UniProt P52333); conditions: at 1 µM
# [25] = biological target: Vascular endothelial growth factor receptor 2 (Homo sapiens) (UniProt P35968); conditions: at 0.1 µM
# [26] = biological target: Vascular endothelial growth factor receptor 2 (Homo sapiens) (UniProt P35968); conditions: at 1 µM
# [27] = biological target: Mast/stem cell growth factor receptor Kit (Homo sapiens) (UniProt P10721); conditions: at 0.1 µM
# [28] = biological target: Mast/stem cell growth factor receptor Kit (Homo sapiens) (UniProt P10721); conditions: at 1 µM
# [29] = tested on: Mast/stem cell growth factor receptor Kit (Homo sapiens), P10721 [D816V]; conditions: at 0.1 µM
# [30] = tested on: Mast/stem cell growth factor receptor Kit (Homo sapiens), P10721 [D816V]; conditions: at 1 µM
# [31] = tested on: Mast/stem cell growth factor receptor Kit (Homo sapiens), P10721 [T670I]; conditions: at 0.1 µM
# [32] = tested on: Mast/stem cell growth factor receptor Kit (Homo sapiens), P10721 [T670I]; conditions: at 1 µM
# [33] = tested on: Mast/stem cell growth factor receptor Kit (Homo sapiens), P10721 [V560G]; conditions: at 0.1 µM
# [34] = tested on: Mast/stem cell growth factor receptor Kit (Homo sapiens), P10721 [V560G]; conditions: at 1 µM
# [35] = biological target: Tyrosine-protein kinase Lck (Homo sapiens) (UniProt P06239); conditions: at 0.1 µM
# [36] = biological target: Tyrosine-protein kinase Lck (Homo sapiens) (UniProt P06239); conditions: at 1 µM
# [37] = biological target: Leukocyte tyrosine kinase receptor (Homo sapiens) (UniProt P29376); conditions: at 0.1 µM
# [38] = biological target: Leukocyte tyrosine kinase receptor (Homo sapiens) (UniProt P29376); conditions: at 1 µM
# [39] = biological target: Tyrosine-protein kinase Lyn (Homo sapiens) (UniProt P07948); conditions: at 0.1 µM
# Tyrosine-protein kinase Lyn (Homo sapiens), sequence (P07948 2-512 limits assumed): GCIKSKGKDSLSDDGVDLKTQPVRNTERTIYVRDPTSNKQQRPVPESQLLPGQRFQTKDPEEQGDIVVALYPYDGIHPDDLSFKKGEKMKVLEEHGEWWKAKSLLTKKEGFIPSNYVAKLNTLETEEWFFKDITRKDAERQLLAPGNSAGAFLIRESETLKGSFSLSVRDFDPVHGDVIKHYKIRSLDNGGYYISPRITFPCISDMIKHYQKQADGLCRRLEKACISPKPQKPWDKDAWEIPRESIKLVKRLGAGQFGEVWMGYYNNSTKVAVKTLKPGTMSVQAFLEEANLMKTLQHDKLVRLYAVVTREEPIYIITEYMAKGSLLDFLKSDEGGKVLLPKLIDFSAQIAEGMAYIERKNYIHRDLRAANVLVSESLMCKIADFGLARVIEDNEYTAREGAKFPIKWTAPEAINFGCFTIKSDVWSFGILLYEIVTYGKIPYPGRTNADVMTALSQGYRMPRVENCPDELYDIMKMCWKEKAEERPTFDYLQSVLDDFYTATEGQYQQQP
# [40] = biological target: Tyrosine-protein kinase Lyn (Homo sapiens) (UniProt P07948); conditions: at 1 µM
# [41] = biological target: Tyrosine-protein kinase Lyn (Homo sapiens) (UniProt P07948); conditions: at 0.1 µM; remark: listed apart in the source
# [42] = biological target: Tyrosine-protein kinase Lyn (Homo sapiens) (UniProt P07948); conditions: at 1 µM; remark: listed apart in the source
# [43] = biological target: Tyrosine-protein kinase Mer (Homo sapiens) (UniProt Q12866); conditions: at 0.1 µM
# Tyrosine-protein kinase Mer (Homo sapiens), sequence (Q12866 whole entry): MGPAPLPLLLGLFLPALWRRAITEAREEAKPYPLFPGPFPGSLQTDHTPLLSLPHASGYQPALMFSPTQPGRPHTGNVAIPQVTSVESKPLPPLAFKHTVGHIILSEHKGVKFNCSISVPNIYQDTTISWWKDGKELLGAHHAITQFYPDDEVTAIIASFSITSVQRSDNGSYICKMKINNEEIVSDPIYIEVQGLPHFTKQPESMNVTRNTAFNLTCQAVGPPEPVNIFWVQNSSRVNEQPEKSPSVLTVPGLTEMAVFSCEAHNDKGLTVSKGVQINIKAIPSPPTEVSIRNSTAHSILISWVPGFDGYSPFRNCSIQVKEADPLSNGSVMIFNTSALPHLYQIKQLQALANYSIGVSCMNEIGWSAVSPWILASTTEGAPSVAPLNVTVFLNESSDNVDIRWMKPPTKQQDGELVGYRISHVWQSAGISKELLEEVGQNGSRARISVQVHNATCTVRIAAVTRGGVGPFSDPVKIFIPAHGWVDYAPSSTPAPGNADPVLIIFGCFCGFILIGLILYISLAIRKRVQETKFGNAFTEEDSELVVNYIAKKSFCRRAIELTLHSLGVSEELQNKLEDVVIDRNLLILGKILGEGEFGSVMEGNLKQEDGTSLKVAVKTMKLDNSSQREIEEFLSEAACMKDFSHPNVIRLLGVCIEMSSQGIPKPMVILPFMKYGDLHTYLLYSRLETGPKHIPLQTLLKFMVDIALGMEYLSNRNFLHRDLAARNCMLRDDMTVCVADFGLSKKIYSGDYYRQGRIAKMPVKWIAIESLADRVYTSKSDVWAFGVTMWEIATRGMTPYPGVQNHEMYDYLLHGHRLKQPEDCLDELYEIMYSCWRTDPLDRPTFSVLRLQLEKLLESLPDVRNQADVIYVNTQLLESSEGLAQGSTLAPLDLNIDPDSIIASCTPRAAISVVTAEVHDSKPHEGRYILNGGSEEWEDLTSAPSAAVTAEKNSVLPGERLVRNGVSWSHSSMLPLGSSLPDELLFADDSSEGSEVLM
# [44] = biological target: Tyrosine-protein kinase Mer (Homo sapiens) (UniProt Q12866); conditions: at 1 µM
# [45] = biological target: Hepatocyte growth factor receptor (Homo sapiens) (UniProt P08581); conditions: at 0.1 µM
# [46] = biological target: Hepatocyte growth factor receptor (Homo sapiens) (UniProt P08581); conditions: at 1 µM
# [47] = biological target: Muscle, skeletal receptor tyrosine-protein kinase (Homo sapiens) (UniProt O15146); conditions: at 0.1 µM
# [48] = biological target: Muscle, skeletal receptor tyrosine-protein kinase (Homo sapiens) (UniProt O15146); conditions: at 1 µM
# [49] = biological target: Platelet-derived growth factor receptor alpha (Homo sapiens) (UniProt P16234); conditions: at 0.1 µM
# Platelet-derived growth factor receptor alpha (Homo sapiens), sequence (P16234 whole entry): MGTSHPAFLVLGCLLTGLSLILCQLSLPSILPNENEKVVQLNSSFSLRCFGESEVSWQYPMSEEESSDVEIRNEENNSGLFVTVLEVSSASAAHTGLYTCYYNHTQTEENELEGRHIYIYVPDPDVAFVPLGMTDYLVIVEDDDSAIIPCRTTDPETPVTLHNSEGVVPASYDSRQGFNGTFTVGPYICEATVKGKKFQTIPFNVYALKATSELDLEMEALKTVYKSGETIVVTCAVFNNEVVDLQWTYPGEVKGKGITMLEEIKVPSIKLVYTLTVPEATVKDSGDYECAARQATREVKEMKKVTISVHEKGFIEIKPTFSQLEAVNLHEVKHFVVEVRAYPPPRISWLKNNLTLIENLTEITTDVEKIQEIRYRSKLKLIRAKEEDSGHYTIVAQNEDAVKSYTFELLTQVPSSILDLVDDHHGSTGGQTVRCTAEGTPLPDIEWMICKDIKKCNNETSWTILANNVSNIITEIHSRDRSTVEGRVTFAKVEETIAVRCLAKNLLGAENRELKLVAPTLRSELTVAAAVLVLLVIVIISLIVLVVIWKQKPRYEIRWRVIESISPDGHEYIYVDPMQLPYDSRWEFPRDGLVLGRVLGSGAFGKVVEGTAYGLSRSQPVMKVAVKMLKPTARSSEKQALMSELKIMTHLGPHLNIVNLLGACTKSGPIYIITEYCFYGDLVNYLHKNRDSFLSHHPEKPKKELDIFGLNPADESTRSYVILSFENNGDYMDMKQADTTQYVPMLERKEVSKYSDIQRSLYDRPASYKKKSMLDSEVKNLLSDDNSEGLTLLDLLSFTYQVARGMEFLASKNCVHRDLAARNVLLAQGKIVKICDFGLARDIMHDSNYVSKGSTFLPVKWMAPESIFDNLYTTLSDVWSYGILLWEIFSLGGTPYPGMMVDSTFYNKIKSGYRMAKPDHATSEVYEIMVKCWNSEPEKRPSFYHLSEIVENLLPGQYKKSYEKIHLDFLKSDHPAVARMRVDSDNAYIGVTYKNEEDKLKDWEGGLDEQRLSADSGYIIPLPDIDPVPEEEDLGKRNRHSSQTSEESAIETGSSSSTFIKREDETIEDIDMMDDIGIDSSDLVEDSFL
# [50] = biological target: Platelet-derived growth factor receptor alpha (Homo sapiens) (UniProt P16234); conditions: at 1 µM
# [51] = tested on: Platelet-derived growth factor receptor alpha (Homo sapiens), P16234 [D842V]; conditions: at 0.1 µM
# Platelet-derived growth factor receptor alpha (Homo sapiens), P16234 [D842V], sequence (P16234 whole entry D842V): as the sequence (P16234 whole entry) above, with D842V counted along it
# [52] = tested on: Platelet-derived growth factor receptor alpha (Homo sapiens), P16234 [D842V]; conditions: at 1 µM
# [53] = tested on: Platelet-derived growth factor receptor alpha (Homo sapiens), P16234 [T674I]; conditions: at 0.1 µM
# Platelet-derived growth factor receptor alpha (Homo sapiens), P16234 [T674I], sequence (P16234 whole entry T674I): as the sequence (P16234 whole entry) above, with T674I counted along it
# [54] = tested on: Platelet-derived growth factor receptor alpha (Homo sapiens), P16234 [T674I]; conditions: at 1 µM
# [55] = tested on: Platelet-derived growth factor receptor alpha (Homo sapiens), P16234 [V561D]; conditions: at 0.1 µM
# Platelet-derived growth factor receptor alpha (Homo sapiens), P16234 [V561D], sequence (P16234 whole entry V561D): as the sequence (P16234 whole entry) above, with V561D counted along it
# [56] = tested on: Platelet-derived growth factor receptor alpha (Homo sapiens), P16234 [V561D]; conditions: at 1 µM
compound,measurement,setting,value
CNC(=O)Oc1cc(C)c(/C=C/c2cncc(C(=O)NC)c2)c(C)c1,inhibition,[1],3.53%
same,inhibition,[2],-6.68%
same,inhibition,[3],2.38%
same,inhibition,[4],3.06%
same,inhibition,[5],4.08%
same,inhibition,[6],28.3%
same,inhibition,[7],4.17%
same,inhibition,[8],32.4%
same,inhibition,[9],14.3%
same,inhibition,[10],51.1%
same,inhibition,[11],6.27%
same,inhibition,[12],6.14%
same,inhibition,[13],3.13%
same,inhibition,[14],3.08%
same,inhibition,[15],3.12%
same,inhibition,[16],2.02%
same,inhibition,[17],0.99%
same,inhibition,[18],1.69%
same,inhibition,[19],3.98%
same,inhibition,[20],-1.5%
same,inhibition,[21],1.67%
same,inhibition,[22],1.34%
same,inhibition,[23],0.21%
same,inhibition,[24],-1.11%
same,inhibition,[25],-0.28%
same,inhibition,[26],4.06%
same,inhibition,[27],12.7%
same,inhibition,[28],63.5%
same,inhibition,[29],4.33%
same,inhibition,[30],-0.14%
same,inhibition,[31],1.64%
same,inhibition,[32],-1.04%
same,inhibition,[33],2.06%
same,inhibition,[34],14.4%
same,inhibition,[35],6.81%
same,inhibition,[36],41%
same,inhibition,[37],3.84%
same,inhibition,[38],5.56%
same,inhibition,[39],13.7%
same,inhibition,[40],57.1%
same,inhibition,[41],9.47%
same,inhibition,[42],52.3%
same,inhibition,[43],1.05%
same,inhibition,[44],0.84%
same,inhibition,[45],-2.86%
same,inhibition,[46],-0.63%
same,inhibition,[47],1.43%
same,inhibition,[48],4.49%
same,inhibition,[49],12.5%
same,inhibition,[50],42.2%
same,inhibition,[51],2.6%
same,inhibition,[52],13.1%
same,inhibition,[53],3.98%
same,inhibition,[54],4.15%
same,inhibition,[55],13.5%
same,inhibition,[56],52.3%
